# INS-1E GSIS act = GLuc luminescence reporter in INS-1E cells, primary screen for activators of glucose-dependent secretion of insulin; AID 743287, 2014; activation, % at 16.6 µM; INS-1E GLuc reporter insulin secretion, 2-3 h; 0.61% of 370,000 active;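 active = lowest replicate activation of at least 40%, so every replicate reaches that level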;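 note: 0% = median of neutral control wells and 100% = median of IBMX positive control wells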
# DENV2 CPE = inhibitors of DENV2 cytopathic effect, primary screen, cell-based, plate reader, single concentration | DENV2-infected cells, cytopathic effect rescue | CPE inhibition, % at 9.99 µM | 1.7% of 350,000 active; in the data active = CPE inhibition above about 20%, passing the limit was not always enough; inconclusive = no clear call, values can overlap the other calls; tested in BHK-21 cells;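 note: 0% = median of neutral control wells and 100% = median of positive control wells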
# MLL AF4-AF9 inh = inhibitors of AF4 peptide binding to AF9, primary screen, biochemical, AlphaScreen, biotin-AF4 peptide, FLAG-AF9, single point; AID 651704, 2012; 0.47% of 350,000 active; inhibition, % at 10 µM;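 active = every replicate reaching a set inhibition limit, whatever the replicate mean, cut at about 25% in these data; inconclusive = mean inhibition reaches that limit but some replicates miss it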;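 note: 0% = plate neutral control median and 100% = total signal loss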
# RAD52 inh = RAD52 DNA annealing inhibitors, primary screen, biochemical, FRET, single point, set 2; DNA repair protein RAD52 homolog (Homo sapiens), P43351; recombinant RAD52 DNA annealing, FRET fluorescence; inhibition, % at 18.7 µM; 0.46% of 360,000 active; AID 651710, 2012;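 active = every replicate showing at least 50% inhibition; inconclusive = mean inhibition at least 50% but not in every replicate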
# dFosB act = activators of delta FosB homodimer, primary screen, biochemical, fluorescence polarization, TAMRA-CDK5 oligo, single point. Protein FosB (Mus musculus), P13346. purified delta FosB; percent of positive-control signal above neutral wells. activation, % at 25 µM. 0.99% of 340,000 active;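 active = mean activation above about 17%, with every replicate also reaching it, limit read from the data, passing the limit was not always enough; inconclusive = only one of the two conditions met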
# Target sequence (P13346 whole entry, looked up): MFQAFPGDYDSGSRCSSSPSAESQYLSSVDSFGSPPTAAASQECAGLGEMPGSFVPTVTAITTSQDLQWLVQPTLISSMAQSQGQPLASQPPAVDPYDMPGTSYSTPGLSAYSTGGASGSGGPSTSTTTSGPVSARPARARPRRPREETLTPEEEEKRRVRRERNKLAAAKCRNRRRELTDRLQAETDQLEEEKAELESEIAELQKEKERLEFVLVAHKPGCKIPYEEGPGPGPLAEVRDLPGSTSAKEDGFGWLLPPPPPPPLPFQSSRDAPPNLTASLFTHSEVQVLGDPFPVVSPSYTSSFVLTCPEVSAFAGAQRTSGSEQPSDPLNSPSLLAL
# RAD54 branch = inhibitors of human RAD54 branch migration, primary screen, biochemical, fluorescence, single point. DNA repair and recombination protein RAD54-like (Homo sapiens), Q92698. RAD54 Holliday junction branch migration, FAM/BHQ fluorescence. inhibition, % at 10.4 µM. 0.14% of 360,000 active;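 active = mean normalized replicate activity at least 40 and at least half of replicates scoring 40 or more; inconclusive = only one of the two criteria met; inactive = mean below 40 and under half of replicates reaching 40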;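 note: 0% = median of neutral control wells and 100% = median of positive control wells; inhibitors cause a drop in the FAM fluorescence signal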
# Starred values were filed as active, the others as inactive; ? = inconclusive; . = not tested or not shown. Only some compounds are listed: those with a hit (about 3.1% of all), similar ones and a draw of the others.
SMILES,INS-1E GSIS act,DENV2 CPE,MLL AF4-AF9 inh,RAD52 inh,dFosB act,RAD54 branch
Cc1ccc(C(=O)N/C(=C\c2cccs2)C(=O)NCCCn2ccnc2)cc1,16,.,.,.,-9,.
C[C@@H]1CN([C@H](C)CO)C(=O)c2cc(NC(=O)c3ccccc3)ccc2O[C@@H](C)CCCCO[C@H]1CN(C)C(=O)CCC(F)(F)F,-8,17,-10,9,.,-6
O=C(CN1CCN(C(c2ccccc2)c2ccccc2)CC1)N1CCOCC1,12,23*,-1,4,2,9
O=C(/C=C/c1cccs1)Nc1scc(-c2ccccc2)c1C(=O)O,-13,1,27*,-22,-9,.
COc1ccc(CN(C)C[C@@H]2OCCCC[C@H](C)Oc3ccc(NC(=O)Nc4ccc(C(F)(F)F)cc4)cc3C(=O)N([C@H](C)CO)C[C@H]2C)cc1,.,-6,15,65*,.,-3
Cc1noc(C)c1S(=O)(=O)N(C)C[C@@H]1OCCCC[C@H](C)Oc2ccc(NS(=O)(=O)c3cccs3)cc2C(=O)N([C@H](C)CO)C[C@H]1C,0,-8,4,-72,.,-5
Fc1cccc(-c2nnn3c2nc(Cl)c2ccccc23)c1,45*,7,0,11,-26,-5
COc1ccccc1C(C)NS(=O)(=O)c1ccc(Cl)nc1 (stereo unspecified),44*,1,-2,-5,-2,2
CN(C)c1ccc(C(=O)NNC(=O)Nc2ccccc2)cc1,7,-2,-2,3,7,.
C[C@@H]1CN([C@H](C)CO)C(=O)Cc2cc(NC(=O)Cn3cnnn3)ccc2O[C@H]1CN(C)C(=O)NC1CCCCC1,13,6,-1,4,.,1
C[C@@H]1CN(C)C(=O)c2cccc(N(C)C)c2O[C@H]1CN(C)C,38,.,.,.,.,.
Cc1ccccc1S(=O)(=O)N1C[C@@H]2N[C@H](C1)C2c1ccc(/C=C/c2ccccc2)cc1 (stereo partly specified),6,.,.,.,.,.
Cc1cc(C)n(-c2nc(NCCCN(C)C)c3c4c(sc3n2)COC(C)(C)C4)n1,22,10,.,-2,.,2
COc1cccc(C=Nc2ccc(N3CCOCC3)cc2)c1O,-2,4,11,8,7,12
COCC(=O)N1CCCCN2[C@H](CO)[C@@H](c3ccc(C#Cc4cccnc4)cc3)[C@@H]2C1,5,-3,-6,0,.,9
COc1ccc(C(=O)CCC(=O)NCc2cc(OC)cc(OC)c2)cc1,-8,35*,2,-14,-5,-9
O=C(C[C@@H]1CC[C@@H]2[C@H](COC[C@@H](O)CN2S(=O)(=O)c2ccc(F)cc2)O1)NCC1CC1,-1,3,5,-2,.,-20
COc1cccc(-c2ccc3c(c2)O[C@@H](CN(C)C)[C@@H](C)CN([C@H](C)CO)S3(=O)=O)c1,6,-6,0,7,.,-5
CCC(SC1=NCCS1)C(=O)Nc1ccc(S(N)(=O)=O)cc1 (stereo unspecified),.,26*,-1,0,3,-1
CC(C)NC(=O)N(C)C[C@@H]1Oc2ncc(C#CC3CC3)cc2C(=O)N([C@@H](C)CO)C[C@@H]1C,23,0,-2,-2,.,4
COc1ccccc1-c1ccc([C@@H]2[C@H](CO)N(C(C)=O)C23CN(C(C)=O)C3)cc1,-8,28*,-2,-6,.,.
CC(C)NC(=O)N(C)C[C@H]1OCCCC[C@H](C)Oc2ccc(NS(=O)(=O)c3ccc(Cl)cc3)cc2C(=O)N([C@H](C)CO)C[C@H]1C,-4,-5,-2,18,.,5
C/C(=N\OCC(=O)Nc1ccc(OC(F)(F)F)cc1)c1ccc2c(c1)OCCO2,-24,108*,1,-8,6,.
Cc1cc(F)cc(-c2cc(C(=O)NCC3CCCCC3)[nH]n2)c1,5,27*,0,-9,.,-14
C[C@H]1CN([C@@H](C)CO)C(=O)Cc2cc(NC(=O)NC3CCCCC3)ccc2O[C@@H]1CN(C)Cc1ccc(-c2ccccc2)cc1,4,31*,-1,10,.,1
SMILES,INS-1E GSIS act,DENV2 CPE,MLL AF4-AF9 inh,RAD52 inh,dFosB act,RAD54 branch
COc1ccc2c(c1OC)c(=O)n1c3ccc(OC(C)C(=O)NCCCN4CCOCC4)cc3c3ccnc2c31 (stereo unspecified),.,.,.,.,-36,73*
CC1(C)C[C@H](O)[C@]2(CO)[C@H](O)C[C@]3(C)C(=CCC4[C@@]5(C)CC[C@H](O)C(C)(C)C5CC[C@]43C)[C@@H]2C1 (stereo partly specified),13,-17,46*,-2,-9,6
CCOC(=O)CC1=NN(c2ccccc2)C(=O)C1=c1sc(=C2SC(C)=C(C)N2CC)c(=O)n1CC,19,0,40*,-13,3,1
CCCNC(=O)[C@H]1[C@H](CO)[C@H]2Cn3c(cccc3=O)[C@@H]1N2CCC(F)(F)F,13,20*,-2,12,.,13
C[C@H](CO)N1C[C@H](C)[C@H](CN(C)CC2CC2)Oc2cc(-c3ccccc3F)ccc2S1(=O)=O,13,-9,7,21,.,-3
CCN1C[C@@H](C)[C@H](OC)CN(C)C(=O)c2cc(NC(=O)c3ccno3)ccc2OC[C@H]1C,-1,20*,1,-3,.,-1
COc1ccc(Br)c2oc(SC)cc(=O)c12,21,82*,1,-1,-15,4
O=C([C@@H]1[C@@H](CO)[C@@H]2Cn3c(cccc3=O)[C@H]1N2CC1CCCC1)N1CCCCC1,12,2,2,-5,.,1
CCCCn1c(N)c(N(CC(C)C)C(=O)C2CCN(S(=O)(=O)c3ccc(C)cc3)CC2)c(=O)[nH]c1=O,1,-6,-4,-5,56*,.
COc1ccc(NC(=O)N(C)C[C@@H]2Oc3c(NS(=O)(=O)c4cn(C)cn4)cccc3C(=O)N([C@@H](C)CO)C[C@H]2C)cc1,0,-2,-3,1,.,8
Cc1ccc(C(=O)Nc2ccc3c(c2)OCO3)cc1Cl,12,-9,-3,-2,4,11
CO[C@H]1CN(C)C(=O)c2ccc(NC(=O)C3CC3)cc2OC[C@@H](C)N(C(=O)C2CCOCC2)C[C@@H]1C,26,-2,1,11,.,-2
